The values that follow come from PubChem BioAssay (EPA / NIEHS).

Read-out in experiment [1]: Interferon-gamma inducible Protein 10 (IP10), CXCL10 (gene 3627)
As to the kind of experiment: BSK_hDFCGF_IP10: BioMAP Diversity Plus: hDFCGF Assay for Interferon-gamma inducible Protein 10 (IP10) Biomarker Activity (AID 2283053). The conditions noted are these: primary human foreskin fibroblasts; actives raise or lower the signal. The method, boiled down:
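Chemical-treated human skin fibroblasts (primary) were sampled at 24 h for IP-10 by ELISA. Both increases and decreases relative to DMSO were scored.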

Read-out in experiment [2]: Urokinase-type plasminogen activator receptor (uPAR), PLAUR (gene 5329)
The experiment is described as follows: BSK_CASM3C_uPAR: BioMAP Diversity Plus: CASM3C Assay for Urokinase-type plasminogen activator receptor (uPAR) Biomarker Activity (AID 2283054).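 Note: cell-surface uPAR protein level quantified by ELISA.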 Particulars: primary human coronary artery smooth muscle cells; actives raise or lower the signal.

Read-out in experiment [3]: Vascular cell adhesion molecule 1 (VCAM1), VCAM1 (gene 7412)
As to the kind of experiment: BSK_CASM3C_VCAM1: BioMAP Diversity Plus: CASM3C Assay for Vascular cell adhesion molecule 1 (VCAM1) Biomarker Activity (AID 2283055).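 Note: VCAM-1 protein level quantified by ELISA on the cells.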 The conditions noted are these: primary human coronary artery smooth muscle cells; actives raise or lower the signal.

Read-out in experiment [4]: Epidermal growth factor receptor (EGFR), EGFR (gene 1956)
The experiment is described as follows: BSK_hDFCGF_EGFR: BioMAP Diversity Plus: hDFCGF Assay for Epidermal growth factor receptor (EGFR) Biomarker Activity (AID 2283057). Particulars: primary human foreskin fibroblasts; actives raise or lower the signal. The method, boiled down: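 Cell-based multiplexed assay in primary human foreskin fibroblasts. EGFR is read by ELISA 24 h after treatment and compared with DMSO controls.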

Read-out in experiment [5]: Interleukin-8 (IL8), CXCL8 (gene 3576)
The experiment is described as follows: BSK_hDFCGF_IL8: BioMAP Diversity Plus: hDFCGF Assay for Interleukin-8 (IL8) Biomarker Activity (AID 2283058). The conditions noted are these: primary human foreskin fibroblasts; actives raise or lower the signal. A digest of the protocol:
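hDFCGF human dermal fibroblasts; 24 h chemical exposure; IL-8 by ELISA; bidirectional curve fit vs DMSO baseline; gain or loss of signal scored.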

Experiment [6] is described as follows: BSK_hDFCGF_Proliferation: Cell Proliferation Assessment in the BioMAP Diversity Plus: hDFCGF Assay (AID 2283059).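 Note: curves fitted for both rise and fall of signal versus DMSO baseline.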 The conditions noted are these: primary human foreskin fibroblasts. The method, boiled down:
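Total protein read at 560 nm after 0.1% SRB staining of TCA-fixed human skin fibroblasts, […]. Activity is fitted in both directions relative to DMSO as baseline.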

Read-out in experiment [7]: Macrophage colony-stimulating factor (MCSF), CSF1 (gene 1435)
As to the kind of experiment: BSK_hDFCGF_MCSF: BioMAP Diversity Plus: hDFCGF Assay for Macrophage colony-stimulating factor (MCSF) Biomarker Activity (AID 2283060). The conditions noted are these: primary human foreskin fibroblasts; actives raise or lower the signal. A digest of the protocol:
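Human foreskin primary fibroblasts were treated with test chemical for 24 h, and M-CSF was then measured by ELISA. Data were fitted bidirectionally against DMSO as the negative control and activity baseline.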

Experiment [8] can be described thus: BSK_hDFCGF_SRB: Viability Assessment in the BioMAP Diversity Plus: hDFCGF Assay (AID 2283061).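 Note: cells exposed to compound for 24 h before the read.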 Particulars: primary human foreskin fibroblasts. The method, boiled down: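 Human foreskin primary fibroblasts were treated with compound and assessed 24 h after dosing. Total protein was measured by sulforhodamine B staining (0.1% SRB after 10% TCA fixation, 560 nm read) as a cytotoxicity marker, with bidirectional fitting against DMSO baseline.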

Read-out in experiment [9]: Monokine induced gamma interferon (MIG), CXCL9 (gene 4283)
As to the kind of experiment: BSK_hDFCGF_MIG: BioMAP Diversity Plus: hDFCGF Assay for Monokine induced gamma interferon (MIG) Biomarker Activity (AID 2283063). The conditions noted are these: primary human foreskin fibroblasts; actives raise or lower the signal. The method, boiled down: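 ELISA read-out of MIG from primary human dermal fibroblasts 24 h post-dosing. Gain or loss of signal fitted bidirectionally, DMSO as baseline.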

Read-out in experiment [10]: Matrix Metallopeptidase 1 (MMP1), MMP1 (gene 4312)
The experiment is described as follows: BSK_hDFCGF_MMP1: BioMAP Diversity Plus: hDFCGF Assay for Matrix Metallopeptidase 1 (MMP1) Biomarker Activity (AID 2283064). The conditions noted are these: primary human foreskin fibroblasts; actives raise or lower the signal. A digest of the protocol: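 MMP1 levels quantified by ELISA 24 h after dosing human dermal fibroblast cultures, with parallel SRB total-protein staining for overt cytotoxicity. Data fitted in both directions against DMSO baseline.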

Read-out in experiment [11]: Vascular cell adhesion molecule 1 (VCAM1), VCAM1 (gene 7412)
The experiment is described as follows: BSK_hDFCGF_VCAM1: BioMAP Diversity Plus: hDFCGF Assay for Vascular cell adhesion molecule 1 (VCAM1) Biomarker Activity (AID 2283065).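 For AC50: VCAM-1 protein level quantified by ELISA after 24 h chemical exposure.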 The conditions noted are these: primary human foreskin fibroblasts; actives raise or lower the signal. A digest of the protocol:
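Primary human foreskin fibroblasts (hDFCGF system) were dosed with chemical and VCAM-1 was measured by ELISA 24 h later. Bidirectional curve fitting used DMSO as negative control and activity baseline.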

Read-out in experiment [12]: Plasminogen activator inhibitor-1 (PAI1), SERPINE1 (gene 5054)
As to the kind of experiment: BSK_hDFCGF_PAI1: BioMAP Diversity Plus: hDFCGF Assay for Plasminogen activator inhibitor-1 (PAI1) Biomarker Activity (AID 2283066). Particulars: primary human foreskin fibroblasts; actives raise or lower the signal. A digest of the protocol: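 Human skin fibroblast cultures receive chemical for 24 h before PAI-1 is measured by ELISA; signal changes are fitted bidirectionally against DMSO-treated wells.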

Read-out in experiment [13]: Intercellular Adhesion Molecule 1 (ICAM1), ICAM1 (gene 3383)
As to the kind of experiment: BSK_KF3CT_ICAM1: BioMAP Diversity Plus: KF3CT Assay for Intercellular Adhesion Molecule 1 (ICAM1) Biomarker Activity (AID 2283067). Particulars: primary human keratinocytes with fibroblasts; actives raise or lower the signal. A digest of the protocol: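 Human keratinocyte plus foreskin fibroblast primary co-culture was exposed to chemical for 24 h. ICAM-1 was then quantified by ELISA, and the data were fit bidirectionally against DMSO as the negative control and baseline.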

Read-out in experiment [14]: Interferon-gamma inducible Protein 10 (IP10), CXCL10 (gene 3627)
The experiment is described as follows: BSK_KF3CT_IP10: BioMAP Diversity Plus: KF3CT Assay for Interferon-gamma inducible Protein 10 (IP10) Biomarker Activity (AID 2283068). The conditions noted are these: primary human keratinocytes with fibroblasts; actives raise or lower the signal. A digest of the protocol: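 Human keratinocyte plus foreskin fibroblast primary co-culture exposed to test chemical for 24 h; IP-10 measured by ELISA. Concentration-response fitted bidirectionally against DMSO control as baseline.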

A short description of experiment [15]: BSK_KF3CT_SRB: Viability Assessment in the BioMAP Diversity Plus: KF3CT Assay (AID 2283069). Particulars: primary human keratinocytes with fibroblasts. A digest of the protocol:
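Cytotoxicity was gauged by SRB staining (0.1% SRB, 10% TCA fixation, 560 nm) of parallel cultures at 24 h. The cells were primary human skin keratinocytes co-cultured with fibroblasts, and activity was fitted in both directions against DMSO.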

Read-out in experiment [16]: Interleukin-1 alpha (IL1a), IL1A (gene 3552)
As to the kind of experiment: BSK_KF3CT_IL1a: BioMAP Diversity Plus: KF3CT Assay for Interleukin-1 alpha (IL1a) Biomarker Activity (AID 2283070). Particulars: primary human keratinocytes with fibroblasts; actives raise or lower the signal. A digest of the protocol: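 IL-1a was detected by ELISA 24 h after chemical treatment of a co-culture of human skin keratinocytes and foreskin fibroblasts. Gain or loss of signal was fitted against the DMSO baseline.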

Read-out in experiment [17]: TIMP metallopeptidase inhibitor 2 (TIMP2), TIMP2 (gene 7077)
As to the kind of experiment: BSK_KF3CT_TIMP2: BioMAP Diversity Plus: KF3CT Assay for TIMP metallopeptidase inhibitor 2 (TIMP2) Biomarker Activity (AID 2283071). Particulars: primary human keratinocytes with fibroblasts; actives raise or lower the signal. A digest of the protocol:
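Measurements come from ELISA detection of TIMP-2 at 24 hours in a dosed human keratinocyte and foreskin fibroblast co-culture. DMSO serves as negative control and baseline.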

Read-out in experiment [18]: Transforming growth factor beta 1 (TGFb1), TGFB1 (gene 7040)
The experiment is described as follows: BSK_KF3CT_TGFb1: BioMAP Diversity Plus: KF3CT Assay for Transforming growth factor beta 1 (TGFb1) Biomarker Activity (AID 2283072). Particulars: primary human keratinocytes with fibroblasts; actives raise or lower the signal. The method, boiled down: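 TGF-b1 ELISA on a 24 h dosed co-culture of human keratinocytes and foreskin fibroblasts; cytotoxicity tracked in parallel cultures by SRB staining.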

Read-out in experiment [19]: TIMP metallopeptidase inhibitor 1 (TIMP1), TIMP1 (gene 7076)
The experiment is described as follows: BSK_hDFCGF_TIMP1: BioMAP Diversity Plus: hDFCGF Assay for TIMP metallopeptidase inhibitor 1 (TIMP1) Biomarker Activity (AID 2283062). Particulars: primary human foreskin fibroblasts; actives raise or lower the signal. The method, boiled down: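 Primary human foreskin fibroblasts in the hDFCGF system were dosed with compound for 24 h, then TIMP-1 was measured by ELISA. Activity was fitted bidirectionally relative to DMSO control; parallel SRB staining assessed cytotoxicity.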

Each structure is given as a SMILES string. The source made the active and inactive calls. Rule for the calls: active = hit-call score of the fitted dose curve at least 0.9, where 1 is the maximum; inactive = score below 0.9.

For `CC(=O)CC(C)(C)O`, the outcome in [1], in [2], in [3], in [4], in experiment [5] and in experiment [6] was inactive. Moreover, the result in experiment [7], in experiment [8], in experiment [9], in experiment [10], in experiment [11] and in experiment [12] was inactive. Besides, the outcome in experiment [13], in [14], in experiment [15], in [16], in [17] and in experiment [18] was inactive.
As a reminder, the AC50 is the concentration at which the activity in the assay is half-maximal. With `CC(C)(C)c1cc(C(C)(C)C)c(O)c(C(C)(C)C)c1`, the AC50 in experiment [1] was 32.8 µM (active); in experiment [5], 31.5 µM (active); in experiment [6], 10.8 µM (active); in experiment [7] it was 31.5 µM (active); in experiment [8] it was 32 µM (active); in [19] it was 31.8 µM (active). The AC50 in [9] is 33.5 µM (active); in experiment [10], 33.1 µM (active); in experiment [11], 31.5 µM (active); in experiment [12], 32.2 µM (active). Further, the outcome in experiment [2], in experiment [3], in experiment [4], in experiment [13], in experiment [15] and in experiment [16] was inactive. Also, the result in experiment [17] and in experiment [18] was inactive.
Take `Cc1oc(-c2ccccc2)nc1CCOc1ccc(C[C@H](Nc2ccccc2C(=O)c2ccccc2)C(=O)O)cc1`: the AC50 was 3.35 µM (active) in experiment [1]; 31.2 µM (active) in experiment [2]; 32.8 µM (active) in [3]; 1.85 µM (active) in [4]; 7.44 µM (active) in [5]; 1.81 µM (active) in experiment [6]. Also, the AC50 in [7] was 3.14 µM (active); in experiment [8], 2.42 µM (active); in experiment [9], 6.07 µM (active); in experiment [10], 2.05 µM (active); in [11] it was 3.61 µM (active); in experiment [12], 2.79 µM (active). The AC50 in [13] was 7.43 µM (active); in experiment [14], 2.86 µM (active); in experiment [15], 4.3 µM (active); in experiment [16], 8.87 µM (active); in experiment [17], 9.85 µM (active); in experiment [18] it was 7.38 µM (active).
In the case of `CN1CCC[C@H]1c1cccnc1`, the result in [1], in experiment [2], in experiment [3], in experiment [4], in experiment [5] and in experiment [6] was inactive. Besides, the result in experiment [7], in [8], in experiment [9], in experiment [10], in [11] and in experiment [12] was inactive. Further, the result in [13], in [14], in [15], in [16], in experiment [17] and in experiment [18] was inactive.
With `O=C(O)c1ccccc1C(c1ccc(O)cc1)c1ccc(O)cc1`, the result in experiment [1], in experiment [2], in [3], in experiment [4], in experiment [5] and in [6] was inactive. Moreover, the outcome in experiment [7], in [8], in experiment [9], in experiment [10], in experiment [11] and in experiment [12] was inactive. Also, the outcome in experiment [13], in [14], in experiment [15], in [16], in experiment [17] and in experiment [18] was inactive.
Regarding `CCC(=C(c1ccc(O)cc1)c1ccc(OCCN(C)C)cc1)c1ccccc1`, the AC50 in experiment [1] was 10.5 µM (active); in experiment [2] it was 20.3 µM (active); in experiment [3], 22.3 µM (active); in [5], 12.8 µM (active); in [6], 4.77 µM (active); in [7] it was 10.2 µM (active). The AC50 in [8] is 10.7 µM (active); in experiment [9], 13.7 µM (active); in experiment [10], 10.7 µM (active); in experiment [11], 10.7 µM (active); in experiment [12], 7.53 µM (active); in [13] it was 12.3 µM (active). The AC50 in experiment [15] is 8.81 µM (active); in [16], 9.91 µM (active); in [17] it was 10.5 µM (active); in experiment [18], 9.8 µM (active). Also, in experiment [4], the outcome was inactive.
